# Bioassay records: PubChem, National Center for Advancing Translational Sciences (NCATS)
# TRb-SRC2 inh – TRbeta-SRC2 interaction inhibition; P10828; TRbeta-SRC2 peptide binding, fluorescence polarization; receptor liganded with 1 µM T3; Potency, µM (titrated, usually from 106 µM), usual class: inhibitors; hit rate 0.065% among 280,000; also: nearly all actives have a fitted effect of over 50% in size
#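 Read-out is fluorescence polarization (555 nm excitation, 632 nm emission) of a Texas Red SRC2 coactivator peptide; loss of signal reflects blocked binding to human TRb ligand-binding domain in the presence of 1 uM T3.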
# GoLoco inh red – RGS12 GoLoco-Gai1 interaction inhibition. P63096. Gai1:RGS12 GoLoco peptide FP, rhodamine, 10 min. Potency, µM (titrated, usually from 61.6 µM), most hits filed as inhibitors. hit rate 0.44% among 230,000. AID 880; active = well fitted inhibition curve with a large enough effect, not every such curve was filed as active; inactive = no such curve, though single readings can be large or run the other way; also: nearly all actives have a fitted effect of over 30% in size
# VDR inh – vitamin D3 receptor (human) inhibition; P11473; VDR-SRC2-3 peptide fluorescence polarization, 2 h; Potency, µM, hits mostly inhibitors; hit rate 0.93% among 400,000; AID 504847
#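 After 23 nl compound addition and a short centrifugation, plates sat for 2 hours at ambient temperature; polarization of fluorescence then indicated loss of VDR binding to peptide SRC2-3.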
# TexasRed fluor – counter-screen for TRb-SRC2 inhibitors: fluorescence interference; TRb/SRC2 Texas Red total fluorescence interference; Potency, µM (titrated, usually from 106 µM); hit rate 0.29% among 280,000; AID 1479; active = well fitted curve in either direction with a large enough effect; inconclusive = small, poorly fitted or top-dose-only effect
#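 Human TRβ ligand-binding domain (0.6 uM) and Texas Red SRC2 peptide (20 nM) in Tris buffer with 1 uM T3 and 5% DMSO were incubated with pinned compound for 5 hr at ambient temperature. Total fluorescence was computed as S + 2P (555/632 nm).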
# KAT2A inh – inhibitors of human GCN5L2 histone acetyltransferase | Q92830 | hit rate 0.21% among 390,000 | AID 504327 | Potency, µM (doses to about 58.9 µM), hits mostly inhibitors | GCN5L2 HAT assay, ThioGlo1 CoA-SH fluorescence
# Target sequence (Q92830 whole entry, looked up): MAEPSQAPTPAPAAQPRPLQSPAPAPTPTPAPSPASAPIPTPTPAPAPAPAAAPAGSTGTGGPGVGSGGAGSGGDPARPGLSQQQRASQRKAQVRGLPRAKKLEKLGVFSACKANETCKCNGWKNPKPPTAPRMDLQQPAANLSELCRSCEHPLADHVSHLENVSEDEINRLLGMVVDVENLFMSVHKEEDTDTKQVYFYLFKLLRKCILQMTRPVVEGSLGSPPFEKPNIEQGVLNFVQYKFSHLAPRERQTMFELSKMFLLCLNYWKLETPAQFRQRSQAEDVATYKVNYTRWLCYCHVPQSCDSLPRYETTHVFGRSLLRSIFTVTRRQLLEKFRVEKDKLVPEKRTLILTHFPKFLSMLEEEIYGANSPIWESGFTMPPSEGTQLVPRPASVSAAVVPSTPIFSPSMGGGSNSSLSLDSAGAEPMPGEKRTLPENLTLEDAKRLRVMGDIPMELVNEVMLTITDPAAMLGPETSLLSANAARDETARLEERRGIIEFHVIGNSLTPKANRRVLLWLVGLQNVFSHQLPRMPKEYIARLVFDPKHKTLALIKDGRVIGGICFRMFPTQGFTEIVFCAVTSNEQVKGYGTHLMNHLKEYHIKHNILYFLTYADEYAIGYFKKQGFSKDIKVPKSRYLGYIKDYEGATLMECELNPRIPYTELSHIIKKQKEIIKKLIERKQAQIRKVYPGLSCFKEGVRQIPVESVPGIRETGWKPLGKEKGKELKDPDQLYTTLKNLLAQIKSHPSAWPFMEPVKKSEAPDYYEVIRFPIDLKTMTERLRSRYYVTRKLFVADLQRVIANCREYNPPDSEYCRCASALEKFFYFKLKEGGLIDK
#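 Free CoA generated was detected with ThioGlo1 (50uM) fluorescence at Ex340nm/Em540nm, read immediately and after 20 min at room temperature. Enzyme, 20 nM in HEPES pH 7.5 buffer, saw compounds 15 min before adding 75uM H3(1-25) peptide and 70uM acetyl-CoA.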
# Hits are given with their value; 0 = inactive; ? = inconclusive; - = not tested or not shown; [ ] = another dose, or the depositor's remark. Hits are enriched below; roughly 1.2% of the tested compounds scored in any of these assays. Unless noted, calls follow the shape of the dose curve; as a rule, active = well fitted curve in the direction sought with a large enough effect; inconclusive = small, poorly fitted or top-dose-only effect, or another doubt; inactive = no such curve, though single readings can be large; an effect the other way counts as inactive or inconclusive.
SMILES,TRb-SRC2 inh,GoLoco inh red,VDR inh,TexasRed fluor,KAT2A inh
O=C1c2sc3nc4ccccc4n3c2C(=O)N1c1ccccc1Cl,0,0,0,0,0
Cc1cc(O)ccc1N=Cc1c(C(F)(F)F)[nH][nH]c1=O,6.31µM,7.08µM,0,31.6µM[fluorescent],0
NCCSCCc1ccccc1,-,0[14.2 µM],-,-,-
CCC/C(O)=C1\C(=O)CC(C)(C)CC1=Nc1ccccc1O,0,0,79µM,0,0
COc1cc2c3cc1Oc1cc(ccc1O)CC1c4c(cc(OC)c(O)c4Oc4ccc(cc4)CC3N(C)CC2)CC[N+]1(C)C (configuration not stated),0,0,0,0,0
CCn1cc(S(=O)(=O)c2cccc(Cl)c2)c(=O)c2cc(F)c(N3CCN(c4ccccc4)CC3)cc21,0,-,0,0,0
Cc1cccc(NC(=O)CSCc2nc3c(nnn3Cc3ccc(F)cc3)c(=O)[nH]2)c1C,0,0,0,0,0
N#CC(C#N)=C1C=CC=CN1/C(=C\c1ccco1)C(=O)c1ccccc1,0,0,14.1µM,0,0
Cc1noc(-c2ccc(CSCCC(=O)O)cc2)c1NC(=O)OC(C)c1ccccc1Cl (configuration not stated),0,-,?,0,0
O=[N+]([O-])/C=C/c1c(OCc2ccccc2)ccc2ccccc12,0,0,-,0,0
CC(=O)OCCn1c(C)[n+](CCOC(C)=O)c2cc(Cl)c(Cl)cc21,0,12.6µM,0,0,0
N#Cc1cccc(CS(=O)(=O)c2nc3ccccc3s2)c1,0,0,?,0,-
CCCC(=O)Nc1cc(S(=O)(=O)N2CCCCC2)ccc1N1CCOCC1,-,-,0,-,0
Cc1cccn2c(=O)c3cc(C(=O)NC4CCCC4)c(=N)n(Cc4ccc(F)cc4)c3nc12,-,-,0,-,0
CSc1nc(SCCO)c2sc3nc(-c4ccco4)c4c(c3c2n1)CC(C)(C)OC4,0,0,0,?,12.6µM
C#CCCCCCCCCCCCc1ccco1,0,0,35.5µM,0,?
CC(=O)OC[C@@H]1O[C@H](C/C=N\O[C@@H](C)c2cn([C@H](CO)Cc3ccccc3)nn2)C=C[C@@H]1OC(C)=O,0[11.2 µM],-,-,0[11.2 µM],-
CC1Cc2ccccc2N1c1ncnc2c1nnn2Cc1ccccc1 (configuration not stated),0,0,0,0,22.4µM
CCC=O,0,0,-,0,-
Cc1nc(N2CCCCC2)c2sc(=S)n(C)c2n1,0,0,0,0,0
O=C(Nc1nnc(C2CCCCC2)s1)C1CCN(C(=O)c2ccco2)CC1,-,-,0,-,-
CCNc1ncc2nc(-c3cccc(C#N)c3)c(=O)n(C)c2n1,-,0,0,-,35µM
O=C(O)c1ccccc1-c1c2ccc(=O)cc-2oc2cc(O)ccc12,0,0.4µM,0,0,?
COc1ncc2nc(-c3ccccc3)c(=O)n(CCC#N)c2n1,-,0,0,-,0
COc1ccc2cc1Oc1cc3c(cc1OC)CC[N+](C)(C)C3Cc1ccc(cc1)Oc1c(OC)c(OC)cc3c1C(C2)[N+](C)(C)CC3 (configuration not stated),-,-,0,-,20µM
SMILES,TRb-SRC2 inh,GoLoco inh red,VDR inh,TexasRed fluor,KAT2A inh
CC(C)C(=O)Nc1cc(S(=O)(=O)N2CCOCC2)ccc1N1CCCCC1,-,-,70.8µM,-,0
O=C1C[C@H](c2ccccc2Cl)N1S(=O)(=O)c1ccccc1[N+](=O)[O-],0,-,0,0,-
CN(C)C(=O)/N=N/C(=O)N(C)C,0,0,6.31µM,0,0
O=c1cnc2cncnc2n1Cc1ccc(F)cc1,-,0,?,-,0
Cc1cccc(Cc2c(C)nc3c(-c4ccccc4)c(C)[nH]n3c2=O)c1,0,-,0,8.9µM[quencher],0
CCOC(=O)c1c(S(=O)(=O)NCC(=O)N2CCN(c3cccc(Cl)c3)CC2)c(C)n(C)c1C,0,-,0,0.35µM[quencher],0
COc1ccc(Cl)cc1-n1c(N)c(C(N)=O)sc1=S,0,0,79.4µM,0,0
Cc1cc(Cc2cc(C)cc(C(C)(C)C)c2O)c(O)c(C(C)(C)C)c1,0,-,-,0,-
Oc1ccc(Cl)cc1C=Nc1cnc2ccccc2c1,-,0[14.2 µM],-,-,-
Cc1ccc(SC(CC(=O)c2ccc(C)cc2)C(=O)O)cc1 (configuration not stated),0,0,20µM,0,0
NCCSCCC(=O)O,-,0[14.2 µM],-,-,-
CC(=O)c1c(O)cccc1O,0,-,0,?,0
O=C(C=Cc1ccccc1Cl)c1ccccc1,-,-,35.5µM,-,-
O=C(CSC1=NCCN1)c1ccccc1,-,0[14.2 µM],-,-,-
CN(C)c1ccc(/C=C/c2ccc3c4ccccc4ccc3[n+]2-c2ccccc2)cc1,?,0,0,13µM[fluorescent],0
O=C(Nc1cccc(O)c1)c1ccccc1,0,0,0,0,0
Oc1c(CN2CCOCC2)cc(CN2CCOCC2)c(O)c1CN1CCOCC1,-,-,10µM,-,-
Cc1cccc(N2CCN(C(=O)c3ccc4nccnc4c3)CC2C)c1 (configuration not stated),-,-,0,-,0
O=C(O)CN(CC(=O)O)Cc1cc2c(-c3ccccc3C(=O)O)c3cc(CN(CC(=O)O)CC(=O)O)c(=O)cc-3oc2cc1O,6.3µM,0,?,40µM[fluorescent],?
Cc1cccc(C(=O)O)c1C[C@H]1NCC[C@H]2c3ccccc3N[C@@H]12,-,0[14.2 µM],-,-,-
COc1ccc(C(=O)N2CCC3(CCCN(c4ccc(-c5ccccc5)cc4)C3)CC2)cc1,-,0,?,-,0
Cc1ccccc1S(=O)(=O)N1CCN(c2nc(-c3cccs3)nc3ccccc23)CC1,-,-,0,-,-
Nc1c(CO)nnn1-c1ccccc1,0,3.2µM,0,0,0
CCC(CC)NC(=O)/C=C/c1ccccc1Cl,0,0,50.1µM,0,0
O[C@@H](c1cc(-c2ccccc2)nc2c1ccc1ccccc12)C1CCCCN1 (some centres not stated),-,0[14.2 µM],-,-,-
CCCSc1cc(NCCOC(=O)CCC)c([N+](=O)[O-])c2nonc12,0,0,?,0,0
COc1ccc(CCNCc2ccc3c(c2)n(C)c(=O)n3C)cc1OC,0,-,0,89µM[quencher],0
CCOC(=O)C1=C(C)Nc2nc(=S)[nH]n2C1c1ccc(Cl)cc1 (configuration not stated),0,0,79µM,0,0
O=C(NCCc1nc2ccccc2n1CCCOc1ccccc1)C1CCCCC1,-,-,0,-,-
O=C(O)CN1C(=O)/C(=C\c2ccccc2OCc2ccc(F)cc2)SC1=S,-,-,?,-,0
